Source: PubChem BioAssay (National Center for Advancing Translational Sciences (NCATS))
In the library only some 0.37% were active in any assay of this set; here they are far more common.
CBFb RUNX1 block = blocks binding between human CBF-beta and RUNX1. Q01196+Q13951. AlphaScreen CBFb-His/RUNX1-biotin binding, biochemical. Potency, µM (series often up to 59.8 µM), for inactives: top-dose activity, negative = inhibition, most hits filed as inhibitors. 230,000 tested, under 10 active. AID 1477; note: % of control where 0% means no effect
Target sequence (Q01196 whole entry, looked up): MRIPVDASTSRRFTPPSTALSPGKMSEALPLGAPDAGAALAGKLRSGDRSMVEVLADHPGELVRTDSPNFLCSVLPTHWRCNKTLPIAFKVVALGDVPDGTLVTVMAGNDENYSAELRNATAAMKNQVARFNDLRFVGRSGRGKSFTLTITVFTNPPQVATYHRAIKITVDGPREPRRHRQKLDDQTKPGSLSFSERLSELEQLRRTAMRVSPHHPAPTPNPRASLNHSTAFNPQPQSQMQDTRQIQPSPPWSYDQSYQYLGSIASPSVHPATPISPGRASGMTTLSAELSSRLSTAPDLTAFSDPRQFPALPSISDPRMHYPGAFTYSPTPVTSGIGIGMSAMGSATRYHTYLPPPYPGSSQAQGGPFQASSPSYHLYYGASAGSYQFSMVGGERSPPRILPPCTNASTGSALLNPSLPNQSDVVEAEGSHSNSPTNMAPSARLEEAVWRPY
Target sequence (Q13951 whole entry, looked up): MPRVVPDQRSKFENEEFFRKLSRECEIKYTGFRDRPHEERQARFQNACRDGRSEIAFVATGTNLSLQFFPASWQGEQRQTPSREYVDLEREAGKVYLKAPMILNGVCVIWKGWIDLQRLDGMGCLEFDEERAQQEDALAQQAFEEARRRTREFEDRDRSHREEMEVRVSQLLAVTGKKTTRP
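AlphaScreen proximity signal reports loss of binding between His-tagged CBF-beta and biotin-labelled RUNX1, each at 30 nM. Proteins are pre-associated for 20 minutes, compounds added for 15 minutes, then beads for 90 minutes, all at ambient temperature.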
IMPase Li cell = membrane-permeable IMPase blocker, potentiated with lithium; CHO-M1 cells, IP1 TR-FRET (IP-One), carbachol + lithium; Potency, µM (doses to about 59.4 µM), for inactives: at the highest dose activity, negative = IMPase inhibition, actives largely listed as inhibitors; 210,000 compounds, 0.35% hits; AID 1457;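 note: IP1 builds up when IMPase is blocked and the TR-FRET signal falls; potency is the fitted concentration of half-maximal effect; plate controls were basal vehicle for no effect and high inhibitor control for full effect; nearly all actives have a fitted effect of over 50% in size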
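CHO-M1, 2000 cells/well, 16–30 h culture; cpd + low Li+, 30 min 37C; lysis with d2-IP1/Eu-anti-IP1 Ab, 10 min RT; TR-FRET 665/620 ratio and 620 channel; AC50 via Hill.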
TSG101-PTAP inh = blocks PTAP/TSG101 interaction to inhibit HIV-1 budding; Potency, µM (series often up to 115 µM), inactives show at the top dose activity change, negative = inhibition, hits mostly inhibitors; Fluorescence polarization, FITC-PTAP peptide / Tsg101 binding; 340,000 tested, under 10 active; AID 493005; Q99816; active = well fitted inhibition curve with a large enough effect in the main read-out, with a control signal flat, not every such curve was filed as active; inconclusive = small, poorly fitted or top-dose-only effect, or effect the other way, or a change in a side signal; inactive = no such curve, though single readings can be large or run the other way; note: potency is the fitted concentration of half-maximal effect; % of control where 0% means no effect
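Compounds were pin-transferred onto Tsg101 binding domain (10 uM final) in HEPES pH 7.5 buffer, then FITC-PTAP peptide was added at 50 nM final. After 20 min at RT, polarization reported peptide displacement across a qHTS concentration series.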
AT treatment = potential ataxia-telangiectasia treatments restoring KAP-1 phosphorylation | 320,000 compounds, 0.19% hits | F2112 A-T fibroblasts, KAP-1 phosphorylation AlphaLISA; neocarzinostatin DNA damage 30 min before lysis | AID 485349 | Potency, µM (top dose mostly 57.5 µM), without a hit: top-dose activation, most hits filed as activators; note: potency is the fitted concentration of half-maximal effect; % of control where 0% means no effect; nearly all actives have a fitted effect of over 45% in size
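ATM-like activity read as KAP-1 phosphorylation via AlphaLISA donor/acceptor antibody pairs after lysis and 6 hr at 25C. Cells were ATM-null patient fibroblasts (F2112, hTERT), dosed 60 min, then exposed to the DSB inducer NCS for 30 min.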
* marks the source's active call; other numbers are inactive results; ? = inconclusive; . = not tested or not shown; [ ] = dose if it differs, or a comment. Unless noted, calls come from the whole dose curve; as a rule, active = well fitted curve in the direction sought with a large enough effect; inconclusive = small, poorly fitted or top-dose-only effect, or another doubt; inactive = no such curve, though single readings can be large; an effect the other way counts as inactive or inconclusive.

SMILES	CBFb RUNX1 block	IMPase Li cell	TSG101-PTAP inh	AT treatment
Cc1cccc(C)c1NC(=O)CSc1nc(C)c(CC(=O)c2ccc(Br)cc2)c(C)c1C#N	3%	?	0%	-1%
CCN(CC)C(=O)c1sc(NC(=O)c2ccc(Br)o2)c(C(=O)OC)c1C	3%	31%[38.3 µM]	-8%	6%
NC(=O)CSc1ncnc2c1oc1ccccc12	1%	13µM*	-1%	3%
COc1ccc2nc(C)cc(Nc3ccc(C(=O)O)cc3)c2c1	.	.	0%	10µM*
CCCCCCSc1ccc(-c2nc3ccccn3c2NCCCC)cc1	.	.	-5%	40µM*
O=C(OCn1ncc(Br)c(Br)c1=O)c1ccc(F)cc1	3%	7.1µM*	-15%	-1%
C=CCn1c2ccccc2c(=O)c2cc(C#CC[C@@H](C)O)ccc21	.	.	-6%	20µM*
CCOC(=O)/C(=N\Nc1ccc(Br)cc1)N1CC(C)OC(C)C1 (stereo unspecified)	3%	.	-1%	25µM*
COc1cc2c(cc1OC)-c1cc(Nc3ccccc3Br)nc(=O)n1CC2	.	.	-4%	7%
COC(=O)c1cccnc1N1CCN(c2ccccc2F)CC1	8%	37%[38.3 µM]	-1%	7%
c1ccc(-c2nnc(CN3CCCCC3)o2)cc1	.	.	-1%	45µM*
COC(=O)c1sc2nc(CSc3ccc(Br)cc3)[nH]c(=O)c2c1C	5%	.	13%	-4%
N#C/C(=C/c1ccc(F)cc1)C(N)=S	-7%	-12%	-2%	3.5µM*
CCN1CCN(Cc2ccc(NC(=O)c3ccc(C)c(NC(=O)c4ccno4)c3)cc2C(F)(F)F)CC1	9%	.	-2%	-13%
COc1ccccc1N1CCN(c2cc(=O)n(-c3ccc(Br)cc3)c(=O)[nH]2)CC1	2%	2%[38.3 µM]	.	-3%
COC(=O)Cn1c(=NC(=O)c2nc3ccccc3s2)sc2cc(S(N)(=O)=O)ccc21	2%	-5%	-2%	1%
O=C(NC(=S)NC1CCN(Cc2ccccc2)CC1)c1ccc(F)cc1	.	.	0%	1.4µM*
Cc1ccc(S(=O)(=O)N(Cc2cc3cc4c(cc3[nH]c2=O)OCCO4)CC2CCCO2)cc1 (stereo unspecified)	4%	7.1µM*	-4%	11%
COc1cc(C=O)ccc1OC(=O)Nc1ccccc1	.	.	-3%	.
CCN(CC)CCCN1C(=O)C(O)=C(C(=O)c2cc3ccccc3o2)C1c1ccccn1 (stereo unspecified)	-8%	13µM*	-4%	-3%
Cc1cccc(Cn2c(NCCO)nc3c2c(=O)n(C)c(=O)n3C)c1	-10%	12%[38.3 µM]	1%	32µM*
CCCc1ccc(Oc2cc(C)nc(N3CCOCC3)n2)cc1	-2%	10%[38.3 µM]	-14%	25µM*
COc1ccccc1-n1cc(C(=O)NCC(=O)N2CCN(c3ccccn3)CC2)c2ccccc2c1=O	5%	.	-5%	22µM*
CCCCCCSc1cc(-c2nc3cnccn3c2NCc2ccccc2)ccc1OC	.	.	3%	18µM*
Cc1cc2nn(-c3ccc(Cl)cc3)nc2cc1N	.	.	-1%	22µM*
SMILES	CBFb RUNX1 block	IMPase Li cell	TSG101-PTAP inh	AT treatment
CCC(C)C(NS(=O)(=O)c1ccc(C)cc1)C(=O)Oc1ccc2c3c(c(=O)oc2c1)CCC3 (stereo unspecified)	2%	4%[38.3 µM]	-2%	-5%
Cn1c(=NC(=O)COc2ccccc2)sc2ccccc21	?	13µM*	-6%	-2%
Cc1oc2ccc(OCc3ccc(Cl)cc3)cc2c1C(=O)O	6%	.	-1%	0%
CCCCn1nc(NC(=O)c2cccs2)c2cc3cc(OC)ccc3nc21	?	15%	0%	28µM*
CN(C)CCNC(=O)c1sc2nc(-c3ccccc3)cc(C(F)(F)F)c2c1N	.	.	-1%	0%
CSc1ccccc1-c1nnc(-c2ccc(Cl)cc2Cl)o1	2%	?	-4%	34%
CC(=O)N1CCC[C@@]2(CCN(C(=O)Nc3ccccc3)C2)C1	.	3%	.	.
CCCCn1c(O)c(C=NCCCN(C)C)c(=O)[nH]c1=O	-10%	12%[38.3 µM]	4%	1%
CCCCNc1c(-c2cccc(-c3ccc(OC)cc3)c2)nc2ccc(C)cn12	.	.	-3%	35µM*
O=C(CCC(=O)N(CC(=O)NC1CCCCC1)c1ccc2c(c1)OCO2)Nc1ccccn1	5%	10%[38.3 µM]	-9%	-1%
CC1=NN(C(=O)Cc2ccccc2)C(O)(c2cccnc2)C1 (stereo unspecified)	-3%	-10%	1%	-18%
CCC(C)Sc1ccc(-c2nc3cnccn3c2NC2CCCCC2)cc1 (stereo unspecified)	.	.	.	22µM*
CCOC(=O)c1c(-c2ccccc2)oc2ccc(OCC)cc12	29%	-3%	-3%	13%
CCNc1ncc2nc(-c3ccc(OC)cc3)c(=O)n(CCC#N)c2n1	.	-14%	.	.
CCOc1ccc(NC(=O)c2cc3c(=O)n(C)c4ccccc4c3n2C)cc1	-3%	7.9µM*	0%	-5%
O=C(COc1ncnc2c(Cl)cc(Cl)cc12)N1CCCCC1	10%	-7%[38.3 µM]	-8%	-3%
FC(F)(F)c1cccc(Sc2cc(C(F)(F)F)nc(-c3ccccn3)n2)c1	0%	14%[38.3 µM]	-4%	?
CCCn1nc(NC(=O)CC(C)C)c2cc3cccc(C)c3nc21	.	.	-10%	26%
CCCCNc1c(-c2ccc(OC)c(SC3CCCCC3)c2)nc2cnccn12	.	.	4%	22µM*
O=C(COC(=O)[C@H](Cc1ccccc1)NC(=O)c1cccs1)Nc1ccccc1C(F)(F)F	1%	8%	-2%	0%
O=C(O)c1cc(-c2ccc3cc4c(cc3c2)OCO4)nc2ccccc12	.	-1%	.	.
CCOC(=O)N1CCN(C(=O)Nc2ccc3nccnc3c2)CC1	5%	7%	-6%	.
Nc1nc(Cl)nc2ccc(Br)cc12	4%	-19%	0%	9%
CC(=O)NC(Cc1ccccc1C)C(=O)NC1CCN(c2ncccc2[N+](=O)[O-])CC1 (stereo unspecified)	3%	1%	.	-1%
Cc1cc(C)n(CC(O)COc2ccc(Cl)cc2Cl)n1 (stereo unspecified)	.	.	-6%	3%
Cc1ccc2nc(-c3ccc(-c4cccc(Cl)c4)cc3)c(NCc3ccccc3)n2c1	.	.	-5%	25µM*
CCCn1c(NC(=O)c2ccc(Br)cc2)nc2ccccc21	3%	28µM*	-2%	.
CC(C)C[C@H](NC(=O)c1[nH]cnc1C(=O)Nc1ccccc1)C(=O)OC(C)(C)C	21%	.	1%	32µM*
CCc1c(C)nc2ccc(Br)cc2c1Cl	-3%	11µM*	-7%	5%
